44 molecules from PubChem BioAssay AID1259245 (Vanderbilt High Throughput Screening Facility, 2017) can be followed below.

Molecules are shown by their SMILES. In all, about 40,000 compounds went through this assay and about 1,400 (3.5%) were called active. The sample holds actives, similar compounds and a random draw of the others, so the mix is not that of the screen.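 How the source made its calls: active means any of four per-well response measures lying three or more SD from its plate-wide compound average, in either direction; inactive means the rest, inconclusive results apart.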

In the assay the target is Voltage-dependent calcium channel gamma-2 subunit (Mus musculus) + Glutamate receptor 2 (Rattus norvegicus) (UniProt O88602+P19491). As to the kind of experiment: AMPAR-TARP gamma-2 complex positive or negative modulation – cell-based, membrane potential dye, primary screen (AID 1259245). The note with it: HEK293 GluA2+stargazin, membrane potential dye (FDSS), glutamate EC50, at 30 µM, hits were called plate by plate, in both directions; compound max-min signal: compound-alone response (agonism); glutamate slope, % of max: measured here: glutamate response slope, % max.
Sequence of Voltage-dependent calcium channel gamma-2 subunit (Mus musculus) + Glutamate receptor 2 (Rattus norvegicus) (O88602 whole entry, looked up): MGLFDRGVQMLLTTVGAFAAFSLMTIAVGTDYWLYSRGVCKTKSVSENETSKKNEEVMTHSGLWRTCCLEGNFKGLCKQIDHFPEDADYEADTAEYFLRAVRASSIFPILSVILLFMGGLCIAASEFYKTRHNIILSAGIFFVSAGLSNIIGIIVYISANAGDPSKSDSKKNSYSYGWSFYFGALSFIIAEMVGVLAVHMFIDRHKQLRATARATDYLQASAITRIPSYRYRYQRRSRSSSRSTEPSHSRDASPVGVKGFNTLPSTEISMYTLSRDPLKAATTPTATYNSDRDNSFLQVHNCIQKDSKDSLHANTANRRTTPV
Sequence of Voltage-dependent calcium channel gamma-2 subunit (Mus musculus) + Glutamate receptor 2 (Rattus norvegicus) (P19491 whole entry, looked up): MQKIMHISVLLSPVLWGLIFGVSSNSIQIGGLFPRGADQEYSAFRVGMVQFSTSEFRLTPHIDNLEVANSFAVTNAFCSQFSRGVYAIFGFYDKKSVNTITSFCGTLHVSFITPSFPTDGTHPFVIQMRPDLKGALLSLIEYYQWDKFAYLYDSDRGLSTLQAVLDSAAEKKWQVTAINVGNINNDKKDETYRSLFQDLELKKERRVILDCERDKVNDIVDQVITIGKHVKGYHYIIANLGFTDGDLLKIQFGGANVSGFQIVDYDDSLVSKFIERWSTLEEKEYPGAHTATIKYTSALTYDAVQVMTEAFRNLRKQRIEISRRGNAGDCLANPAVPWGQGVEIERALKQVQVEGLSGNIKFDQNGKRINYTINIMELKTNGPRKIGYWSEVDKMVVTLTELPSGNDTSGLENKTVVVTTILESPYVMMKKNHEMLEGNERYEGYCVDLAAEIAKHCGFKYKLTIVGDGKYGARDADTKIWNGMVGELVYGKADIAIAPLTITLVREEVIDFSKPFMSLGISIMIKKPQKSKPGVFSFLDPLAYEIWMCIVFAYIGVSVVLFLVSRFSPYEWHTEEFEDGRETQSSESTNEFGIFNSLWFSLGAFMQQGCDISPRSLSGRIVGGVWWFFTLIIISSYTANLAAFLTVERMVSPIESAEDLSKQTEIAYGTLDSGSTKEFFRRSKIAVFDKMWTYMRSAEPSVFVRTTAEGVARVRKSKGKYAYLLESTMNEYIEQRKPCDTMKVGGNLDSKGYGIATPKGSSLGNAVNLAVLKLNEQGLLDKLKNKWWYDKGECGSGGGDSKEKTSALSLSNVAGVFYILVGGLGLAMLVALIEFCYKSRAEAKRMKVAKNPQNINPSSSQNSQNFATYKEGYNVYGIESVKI
Take `COc1ccc(C(=O)Cn2nc(-c3ccco3)c3sc(N4CCOCC4)nc3c2=O)cc1OC`: the compound max-min signal is 0.102; the glutamate response, % of max was 27.5% (inactive); the glutamate slope, % of max amounted to 57%.

For `CC(C)c1ccc(NC(=O)C(=O)NCCN2CCN(c3ccc(Cl)cc3)CC2)cc1`, the compound max-min signal was found to be 0.121; the glutamate response, % of max was 29.8% (inactive); the glutamate slope, % of max stood at 55.1%.

Consider `Cc1cc(NC(=O)c2ccc3c(c2)OCO3)n(-c2nc3c(cnn3-c3cccc(Cl)c3)c(=O)[nH]2)n1`, for which the compound max-min signal was 0.15; the glutamate response, % of max was 27.3% (active); the glutamate slope, % of max stood at 36%.

Take `COc1ccc2nc(N(CCN3CCOCC3)C(=O)c3cc4cc([N+](=O)[O-])ccc4s3)sc2c1`: the compound max-min signal is 0.0573; the glutamate response, % of max is 31% (inactive); the glutamate slope, % of max was found to be 45.5%.

Turning to `CCCC(CCC)C(=O)Nc1cc(C)nn1-c1nc2c(cnn2-c2cccc(Cl)c2)c(=O)[nH]1`, the compound max-min signal turned out to be 0.134; the glutamate response, % of max was 34% (inactive); the glutamate slope, % of max stood at 47.5%.

As for `CN1C(=O)Cc2cc(NC(=O)NC(c3ccccc3)c3ccccc3)ccc21`, the compound max-min signal turned out to be 0.121; the glutamate response, % of max was 41.8% (inactive); the glutamate slope, % of max amounted to 60.5%.

For `COc1ccc2c(=O)c(Oc3ccc(C(=O)Nc4cccnc4)cc3)c(C)oc2c1`, the compound max-min signal came to 0.137; the glutamate response, % of max is 24.4% (inactive); the glutamate slope, % of max came out at 41.6%.

Turning to `CCS(=O)(=O)N1CCCc2ccc(NS(=O)(=O)c3cc(Cl)ccc3OC)cc21`, the compound max-min signal was determined as 0.119; the glutamate response, % of max is 44.4% (inactive); the glutamate slope, % of max is 80.9%.

For the molecule `CCc1nc2sc(C(c3ccc(F)c(F)c3)N3CCN(C(C)=O)CC3)c(O)n2n1` (configuration not stated), the compound max-min signal turned out to be 0.111; the glutamate response, % of max is 52.6% (inactive); the glutamate slope, % of max came to 74.4%.

With `CSc1ccc(CC(=O)Nc2nc(-c3nc4ccccc4s3)cs2)cc1`, the compound max-min signal amounted to 0.102; the glutamate response, % of max was 33% (inactive); the glutamate slope, % of max came to 57.3%.

With `O=C(/C=C/c1cccs1)NCC1CCN(C(=O)COc2ccccc2)CC1`, the compound max-min signal came out at 0.0649; the glutamate response, % of max is 42% (inactive); the glutamate slope, % of max was determined as 61.3%.

Regarding `CC1CC(=O)Nc2c1c(NC(=O)c1ccc3c(c1)OCO3)nn2C` (configuration not stated), the compound max-min signal worked out at 0.11; the glutamate response, % of max is 23.6% (active); the glutamate slope, % of max is 38.4%.

For `COc1ccc(Cl)c2sc(N(CCCN3CCOCC3)C(=O)c3ccno3)nc12`, the compound max-min signal was 0.17; the glutamate response, % of max is 19.9% (active); the glutamate slope, % of max stood at 29.3%.

As for `CC(C)Sc1ccc(C(=O)Nc2nc(-c3ccccn3)cs2)cc1`, the compound max-min signal was 0.135; the glutamate response, % of max is -1.73% (active); the glutamate slope, % of max is 2.45%.

In the case of `CC(C)c1cc(=O)n(CC(=O)Nc2ccc(S(=O)(=O)Nc3nccs3)cc2)cn1`, the compound max-min signal was 0.0931; the glutamate response, % of max is 41.9% (inactive); the glutamate slope, % of max worked out at 61.5%.

As to `COc1cc(CN2CCN(c3nccn3C)CC2)cc(OC)c1`, the compound max-min signal was determined as 0.0438; the glutamate response, % of max was 12.8% (inactive); the glutamate slope, % of max is 27.6%.

As for `CCOC(=O)c1cn(CC(=O)Nc2ccc(C)cc2Cl)c2nc(C)ccc2c1=O`, the compound max-min signal worked out at 0.132; the glutamate response, % of max was 31.9% (inactive); the glutamate slope, % of max worked out at 51%.

On to `CC1CCN(CC(O)COc2ccc(C(=O)c3ccccc3)cc2)CC1` (configuration not stated), for which the compound max-min signal turned out to be 0.0506; the glutamate response, % of max was 53.3% (inactive); the glutamate slope, % of max was found to be 82.1%.

Turning to `O=C(Nc1cccs1)N1CCC(c2nnc(-c3ccc(F)cc3)o2)CC1`, the compound max-min signal came to 0.0749; the glutamate response, % of max is 44.9% (inactive); the glutamate slope, % of max is 64.6%.

For `Cc1cc(S(=O)(=O)NCC2(O)CCCC2)ccc1F`, the compound max-min signal was found to be 0.0902; the glutamate response, % of max was 36% (inactive); the glutamate slope, % of max was found to be 60.8%.

In the case of `Cc1ccccc1CN1C(=O)C2(c3ccccc31)N(c1ccc(F)c(F)c1)C(=O)CS2(=O)=O` (configuration not stated), the compound max-min signal was 0.109; the glutamate response, % of max is 63.6% (inactive); the glutamate slope, % of max came to 74.8%.

As for `Cc1ccc(-c2nc3c(C)cc(C)cc3c(=O)o2)cc1`, the compound max-min signal turned out to be 0.127; the glutamate response, % of max was 23.3% (inactive); the glutamate slope, % of max worked out at 45.9%.

`Cc1cccc(C)c1NC(=O)Cn1c(=O)n(C(C)C)c(=O)c2nscc21`: the compound max-min signal was found to be 0.121; the glutamate response, % of max is 32.1% (active); the glutamate slope, % of max was determined as 45.8%.

As for `COC(=O)c1ccc(CSc2cc(N3CCN(c4ccccc4F)CC3)ncn2)o1`, the compound max-min signal stood at 0.0593; the glutamate response, % of max is 58.6% (active); the glutamate slope, % of max was found to be 59.5%.

Regarding `Cc1nc(NC(=O)c2ccc3c(c2)CCCC3)sc1C`, the compound max-min signal was found to be 0.129; the glutamate response, % of max is 29.7% (inactive); the glutamate slope, % of max was 50.6%.

Regarding `COc1ccc(Cl)cc1NC(=O)CC1C(=O)NCCN1C(=S)Nc1ccccc1` (configuration not stated), the compound max-min signal worked out at 0.205; the glutamate response, % of max is 26.6% (active); the glutamate slope, % of max was found to be 35.6%.

For the molecule `COc1ccc(-c2cc3ccc4c(c3oc2=O)CN(C2CCS(=O)(=O)C2)CO4)cc1OC` (configuration not stated), the compound max-min signal was 0.083; the glutamate response, % of max is 20.7% (inactive); the glutamate slope, % of max is 43.1%.

`Cc1ccc(CN2C(=O)NC3(CCN(C(=O)c4ccccc4F)CC3)C2=O)cc1`: the compound max-min signal is 0.0483; the glutamate response, % of max was 11.7% (inactive); the glutamate slope, % of max turned out to be 23.5%.

In the case of `Cc1ccc(NC(=O)Cn2nc(-c3ccco3)c3sc(N4CCOCC4)nc3c2=O)c(C)c1`, the compound max-min signal turned out to be 0.131; the glutamate response, % of max was 34% (active); the glutamate slope, % of max came to 56.8%.

Consider `CCOCCn1c(=NC(=O)c2cc(C)no2)sc2cc(OC)c(OC)cc21`, for which the compound max-min signal was 0.187; the glutamate response, % of max was 27.5% (active); the glutamate slope, % of max was determined as 50.7%.

On to `CCOC(=O)N1CCN(/C=C2\Oc3c(ccc(O)c3C)C2=O)CC1`, for which the compound max-min signal was found to be 0.132; the glutamate response, % of max was 21.6% (inactive); the glutamate slope, % of max stood at 32.3%.

With `COc1ccc(SCCC(=O)N2CCN(c3nc4ccc(F)cc4s3)CC2)cc1`, the compound max-min signal amounted to 0.0995; the glutamate response, % of max is 50.5% (inactive); the glutamate slope, % of max came out at 60.6%.

With `CC(C)(C)n1ncc2c(=O)n(NC(=O)Cc3ccc([N+](=O)[O-])cc3)cnc21`, the compound max-min signal worked out at 0.0341; the glutamate response, % of max was 22.1% (inactive); the glutamate slope, % of max was determined as 47.4%.

Take `CCCOC(=O)CC1C(=O)NCCN1C(=S)NC(=O)c1cccc(Cl)c1` (configuration not stated): the compound max-min signal stood at 0.102; the glutamate response, % of max was 20% (inactive); the glutamate slope, % of max was 39.3%.

Regarding `CCOc1ccc(S(=O)(=O)NCC(O)c2ccsc2)cc1F` (configuration not stated), the compound max-min signal worked out at 0.128; the glutamate response, % of max is 48.1% (inactive); the glutamate slope, % of max came to 69%.

Take `COc1ccc(CC(=O)Nc2ccc3c(c2)N(S(=O)(=O)c2ccccc2)CCC3)cc1`: the compound max-min signal was determined as 0.0777; the glutamate response, % of max was 49% (inactive); the glutamate slope, % of max turned out to be 74.3%.

For the molecule `O=S(=O)(Cc1ccc(Cl)cc1)c1ccc(NCc2ccccc2)nn1`, the compound max-min signal was 0.0863; the glutamate response, % of max is 49.2% (inactive); the glutamate slope, % of max turned out to be 64.8%.

Consider `Cc1ccc2nc(NC(=O)c3ccno3)sc2c1`, for which the compound max-min signal turned out to be 0.16; the glutamate response, % of max is 53% (inactive); the glutamate slope, % of max was found to be 62.5%.

Regarding `O=[N+]([O-])c1cccc(CSc2nnc(-c3ccncc3)o2)c1`, the compound max-min signal was determined as 0.0611; the glutamate response, % of max is 20.8% (inactive); the glutamate slope, % of max is 47.1%.

In the case of `O=C(NCCCN1CCCC1=O)C(=O)Nc1c2c(nn1-c1cccc(Cl)c1)CSC2`, the compound max-min signal was found to be 0.0244; the glutamate response, % of max is 21.6% (inactive); the glutamate slope, % of max was 47%.

Take `O=C(Nc1sc2ccccc2c(=O)c1-c1ccc2c(c1)OCO2)c1ccco1`: the compound max-min signal is 0.14; the glutamate response, % of max is 24.9% (inactive); the glutamate slope, % of max amounted to 55.4%.

With `O=S(=O)(NCC#CCN1CCc2ccccc2C1)c1ccc(Br)cc1`, the compound max-min signal came out at 0.0488; the glutamate response, % of max was 43.9% (inactive); the glutamate slope, % of max amounted to 66.2%.

On to `CCC(C(=O)Nc1cc(C)nn1-c1nc2c(cnn2-c2ccccc2)c(=O)[nH]1)c1ccccc1` (configuration not stated), for which the compound max-min signal worked out at 0.102; the glutamate response, % of max is 34.9% (inactive); the glutamate slope, % of max stood at 55.6%.

For `COc1ccc(S(=O)(=O)NCC(O)c2cccn2C)c(C)c1` (configuration not stated), the compound max-min signal was 0.107; the glutamate response, % of max is 43.5% (inactive); the glutamate slope, % of max came to 60.7%.
